The OligoGym collection

These sequences were tested against ICAM4 (assay: pooled miR-30 sensor sort-seq; sequence = guide strand). Conditions: shRNA.
Further: reference of the scale not given here.

| Sequence | sensor-assay potency score (higher = more potent) |
| --- | --- |
| TAGCTAGGCACTTGCATAGGTA | -0.927 |
| TAGCCCACCGGGAACACTGTAG | -0.579 |
| TCGTAGGTCAAGGTCACGTTGG | -0.884 |
| TTTTCCTGCGCAGGTCACGAGG | -1.77 |
| TTTTTCTCGCTCAGCCGGCATA | -1.31 |

What follows are sequences tested against ICOS in the same assay as above. Conditions: shRNA.

| Sequence | sensor-assay potency score (higher = more potent) |
| --- | --- |
| TTTGTCTTAGTGAGATCGCAGA | -0.78 |
| TTTTGTCTTAGTGAGATCGCAG | -0.217 |
| TACTGTACTGTACACATCCAGC | -0.859 |
| TTTAAGAATCTTTCTAGCCAAA | -1.13 |
| TAAAATTTGTACACCTCCGTTG | -0.108 |
| TTGTGAATTATTATTCATCTTG | -0.481 |
| TAAACATCTCATAATTGGCAGA | -0.689 |
| TTGTGAAATATAAACATCTCAT | -0.925 |
| TAAACTACAACATAATCCCAGT | -0.438 |
| TAGTATGATAGTGAAATGCGGA | -0.711 |
| TTGACTGATACAGTCATTCTTC | 0.168 |
| TTGTGATTCATAAATATGCAAA | -1.24 |
